Test results taken from the supplement of paper PMC12494721.
Where a name gives a salt, the structure may show the parent alone.

Experiments:
Conditions in all cases: incubation time: 27 h, anaerobic, 37 °C;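 for the amine columns active = adjusted P below 0.05 in both replicates with a change the same way and a mean fold change under 0.8 or over 1.25; inactive = the rest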
[1] = test system: Clostridium sporogenes DSM 1664; test: growth (OD595) fold change vs plate DMSO controls (fold change (ratio)); higher = more growth
Outline: (§1)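 Growth is expressed as the fold change relative to the median of the DMSO control wells on each plate. Cultures in mGAM were grown anaerobically in 96-well plates for 27 h at 37 °C, shaken, and read at 595 nm. Readings were blank-subtracted, corrected for compound background with 20 µM compound solutions in water, and converted to OD with a calibration factor of 5. Fold changes above 1.5 were set to NA, and each value is the mean of 2 biological replicates.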

Escherichia coli IAI1 [2] = test: as above
Outline: as §1

[3] = test system: Klebsiella aerogenes DSM 30053; test: as above
Outline: as §1

[4] = test system: Ruminococcus gnavus DSM 108212; test: as above
Outline: as §1

[5] = test system: Klebsiella aerogenes DSM 30053; test: fold change of Histamine concentration vs plate DMSO controls (fold change (ratio)); higher = more amine produced, active = hit call of the paper (significant change in both replicates, either direction)
Outline: (§2)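 Each value is the fold change relative to DMSO-only wells on the same plate. Four gut bacterial strains were grown anaerobically in mGAM at 37 °C for 27 h in 80 µL wells, starting at OD 0.1 before a 1:1 dilution, with compounds at 20 µM final (sweeteners 50 µM). Whole cultures were extracted with cold acetonitrile/methanol containing 0.1% formic acid, centrifuged, and amines were quantified by LC–triple-quadrupole MS (dynamic MRM) against external calibration curves with within-batch drift correction. Values are means of 2 biological replicates.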

[6] = test system: Clostridium sporogenes DSM 1664; test: fold change of Tryptamine concentration vs plate DMSO controls (fold change (ratio)); higher = more amine produced, active = hit call of the paper (significant change in both replicates, either direction)
Outline: as §2

[7] = test system: Ruminococcus gnavus DSM 108212; test: as above
Outline: as §2

Escherichia coli IAI1 [8] = test: fold change of Putrescine concentration vs plate DMSO controls (fold change (ratio)); higher = more amine produced, active = hit call of the paper (significant change in both replicates, either direction)
Outline: as §2

[9] = test system: Klebsiella aerogenes DSM 30053; test: as above
Outline: as §2

Escherichia coli IAI1 [10] = test: fold change of Cadaverine concentration vs plate DMSO controls (fold change (ratio)); higher = more amine produced, active = hit call of the paper (significant change in both replicates, either direction)
Outline: as §2

[11] = test system: Klebsiella aerogenes DSM 30053; test: as above
Outline: as §2

[12] = test system: Ruminococcus gnavus DSM 108212; test: fold change of 2-Phenylethylamine concentration vs plate DMSO controls (fold change (ratio)); higher = more amine produced, active = hit call of the paper (significant change in both replicates, either direction)
Outline: as §2

Compound	growth [1]	growth (Escherichia coli IAI1 [2])	growth [3]	growth [4]	fold change of Histamine concentration [5]	fold change of Tryptamine concentration [6]	fold change of Tryptamine concentration [7]	fold change of Putrescine concentration (Escherichia coli IAI1 [8])	fold change of Putrescine concentration [9]	fold change of Cadaverine concentration (Escherichia coli IAI1 [10])	fold change of Cadaverine concentration [11]	fold change of 2-Phenylethylamine concentration [12]
COc1ccccc1N1CCN(CCCCNC(=O)c2ccc3ccccc3c2)CC1 (20 µM)	0.826	0.976	0.969	0.893	0.972 (inactive)	1.13 (inactive)	1.08 (inactive)	1.04 (inactive)	0.962 (inactive)	0.795 (inactive)	1.02 (inactive)	1.3 (inactive)
Cn1c(NCCN(CCO)CCCc2ccc([N+](=O)[O-])cc2)cc(=O)n(C)c1=O [Nifekalant] (20 µM)	1.11	1.06	1.08	1.22	0.994 (inactive)	1.01 (inactive)	1.01 (inactive)	1.04 (inactive)	1.02 (inactive)	0.971 (inactive)	1.01 (inactive)	0.997 (inactive)
CC(C)Nc1ncccn1 [Isaxonine] (20 µM)	1.12	0.989	1.07	1.01	0.936 (inactive)	1.05 (inactive)	0.919 (inactive)	1 (inactive)	1.04 (inactive)	1.01 (inactive)	1.01 (inactive)	0.894 (inactive)
COc1ccccc1N1CCN(CC(O)COc2cccc3ccccc23)CC1 (configuration not stated) [Naftopidil dihydrochloride] (20 µM)	1.11	0.99	1.17	0.961	0.884 (inactive)	1.02 (inactive)	0.888 (inactive)	0.981 (inactive)	1.01 (inactive)	1.06 (inactive)	1.02 (inactive)	0.963 (inactive)
COc1ccc(CC2c3cc(OC)c(OC)cc3CC[N+]2(C)CCC(=O)OCCCCCOC(=O)CC[N+]2(C)CCc3cc(OC)c(OC)cc3C2Cc2ccc(OC)c(OC)c2)cc1OC (configuration not stated) [Atracurium besylate] (20 µM)	0.945	1.13	0.964	1.13	1.01 (inactive)	1.15 (inactive)	1.1 (inactive)	1.09 (inactive)	0.953 (inactive)	1 (inactive)	1.03 (inactive)	1.05 (inactive)
C=CCc1ccccc1OCC(O)CNC(C)C (configuration not stated) [Alprenolol hydrochloride] (20 µM)	0.992	0.97	0.955	0.856	1.05 (inactive)	1.07 (inactive)	1.08 (inactive)	0.934 (inactive)	0.985 (inactive)	1.01 (inactive)	0.998 (inactive)	0.998 (inactive)
OCCN1CCN(CCCN2c3ccccc3Sc3ccc(Cl)cc32)CC1 [Perphenazine] (20 µM)	1.05	0.856	0.838	0.94	1.07 (inactive)	0.999 (inactive)	0.897 (inactive)	1.02 (inactive)	1.02 (inactive)	1.01 (inactive)	0.999 (inactive)	0.892 (inactive)
COCCCOc1cc(C[C@@H](C[C@H](N)[C@@H](O)C[C@H](C(=O)NCC(C)(C)C(N)=O)C(C)C)C(C)C)ccc1OC [Aliskiren hemifumarate] (20 µM)	1.02	0.992	1	0.808	1.06 (inactive)	1 (inactive)	1.04 (inactive)	1 (inactive)	1.02 (inactive)	1 (inactive)	0.987 (inactive)	1.05 (inactive)
CCCSc1nc(N[C@@H]2C[C@H]2c2ccc(F)c(F)c2)c2nnn([C@@H]3C[C@H](OCCO)[C@@H](O)[C@H]3O)c2n1 [Ticagrelor] (20 µM)	1.15	0.999	1.02	1.03	0.977 (inactive)	0.88 (inactive)	0.748 (active)	1.04 (inactive)	1.04 (inactive)	1.07 (inactive)	1.01 (inactive)	0.802 (inactive)
CN(C)CC/C=C1/c2ccccc2COc2ccc(CC(=O)O)cc21 [Olopatadine hydrochloride] (20 µM)	1.01	0.978	1.01	0.955	1 (inactive)	0.968 (inactive)	1.03 (inactive)	1.01 (inactive)	1 (inactive)	0.995 (inactive)	1 (inactive)	1.04 (inactive)
Nc1cc(C(Cl)=C(Cl)Cl)c(S(N)(=O)=O)cc1S(N)(=O)=O [Clorsulon] (20 µM)	1.04	0.963	0.957	0.922	1.15 (inactive)	0.998 (inactive)	1.02 (inactive)	1.02 (inactive)	1.03 (inactive)	0.981 (inactive)	0.978 (inactive)	1.01 (inactive)
O=C1CCc2cc(OCCCCc3nnnn3C3CCCCC3)ccc2N1 [Cilostazol] (20 µM)	1.06	0.963	0.98	0.879	1.04 (inactive)	1.02 (inactive)	0.994 (inactive)	1.01 (inactive)	1.03 (inactive)	1.03 (inactive)	0.995 (inactive)	0.936 (inactive)
CC(C)NCC(O)c1ccc2ccccc2c1 (configuration not stated) [Pronethalol hydrochloride] (20 µM)	1.12	1.01	0.993	0.98	0.97 (inactive)	0.978 (inactive)	1.04 (inactive)	1.01 (inactive)	0.986 (inactive)	0.994 (inactive)	0.982 (inactive)	1.05 (inactive)
Nc1c2c(nc3ccccc13)CCCC2 [Tacrine hydrochloride] (20 µM)	0.896	0.951	0.932	0.696	1.05 (inactive)	1.03 (inactive)	1.12 (inactive)	0.945 (inactive)	0.94 (inactive)	1.04 (inactive)	1.15 (inactive)	1.32 (active)
O=C(O)Cc1cc(I)c(Oc2ccc(O)c(I)c2)c(I)c1 [Tiratricol] (20 µM)	0.903	1.07	1.04	0.808	1.04 (inactive)	0.592 (active)	0.827 (inactive)	1.05 (inactive)	1.01 (inactive)	1.03 (inactive)	1.01 (inactive)	0.884 (inactive)
CO[C@@H]1[C@@H](O[C@@H]2O[C@H](C)[C@@H](O[C@H]3C[C@@](C)(O)[C@@H](OC(=O)CC(C)C)[C@H](C)O3)[C@H](N(C)C)[C@H]2O)[C@@H](CC=O)C[C@@H](C)[C@@H](O)/C=C/C=C/C[C@@H](C)OC(=O)C[C@H]1OC(C)=O [Josamycin] (20 µM)	0.00305	0.881	0.953	0.124	0.572 (inactive)	0.0546 (active)	0.135 (active)	0.708 (inactive)	1.08 (inactive)	1.34 (active)	1.06 (inactive)	0.116 (active)
CCCCNc1ccc(C(=O)OCCN(C)C)cc1 [Tetracaine hydrochloride] (20 µM)	1.06	1.02	0.968	0.907	1.08 (inactive)	1.04 (inactive)	1.07 (inactive)	0.956 (inactive)	1.04 (inactive)	0.983 (inactive)	0.991 (inactive)	1.05 (inactive)
CC(=O)Oc1cc(C(F)(F)F)ccc1C(=O)O [Triflusal] (20 µM)	1.01	0.971	0.952	0.878	1 (inactive)	1.03 (inactive)	1.01 (inactive)	1.04 (inactive)	0.97 (inactive)	0.988 (inactive)	0.992 (inactive)	1.02 (inactive)
CN/C(=N\CCSCc1nc[nH]c1C)NC#N [Cimetidine] (20 µM)	1.03	1.02	1.07	1.18	0.893 (inactive)	0.981 (inactive)	0.997 (inactive)	1.02 (inactive)	0.979 (inactive)	1.03 (inactive)	1.01 (inactive)	1.01 (inactive)
C[C@@](Cc1ccc(O)c(O)c1)(NN)C(=O)O [Carbidopa] (20 µM)	0.93	0.989	1.03	0.905	0.98 (inactive)	1.04 (inactive)	1 (inactive)	1.05 (inactive)	1.01 (inactive)	0.994 (inactive)	1 (inactive)	0.963 (inactive)
C#Cc1cccc(Nc2ncnc3cc(OCCOC)c(OCCOC)cc23)c1 [Erlotinib] (20 µM)	0.903	0.969	1.01	0.842	1.05 (inactive)	1 (inactive)	1.02 (inactive)	0.987 (inactive)	1.04 (inactive)	1.02 (inactive)	1.01 (inactive)	1.05 (inactive)
C[C@@H](O[C@H]1OCCN(Cc2n[nH]c(=O)[nH]2)[C@H]1c1ccc(F)cc1)c1cc(C(F)(F)F)cc(C(F)(F)F)c1 [Aprepitant] (20 µM)	1.21	0.988	1	1.2	1.02 (inactive)	0.945 (inactive)	0.742 (inactive)	1.03 (inactive)	1.01 (inactive)	1.02 (inactive)	0.993 (inactive)	0.791 (inactive)
CC(=O)O[C@]1(C(C)=O)CC[C@H]2[C@@H]3C=C(Cl)C4=CC(=O)CC[C@]4(C)[C@H]3CC[C@@]21C [Chlormadinone acetate] (20 µM)	1.01	1	0.994	0.974	1.04 (inactive)	0.965 (inactive)	0.931 (inactive)	1.04 (inactive)	1.02 (inactive)	1.02 (inactive)	0.995 (inactive)	0.895 (inactive)
Nc1ccc(O)c(C(=O)O)c1 [Mesalamine] (20 µM)	0.832	0.983	0.985	0.924	1.06 (inactive)	1.02 (inactive)	1.01 (inactive)	0.957 (inactive)	1.01 (inactive)	0.97 (inactive)	0.98 (inactive)	1.04 (inactive)
CO[C@H]1/C=C/O[C@@]2(C)Oc3c(C)c(O)c4c(O)c(c5c(nc6cc(C)ccn65)c4c3C2=O)NC(=O)/C(C)=C\C=C\[C@H](C)[C@H](O)[C@@H](C)[C@@H](O)[C@@H](C)[C@H](OC(C)=O)[C@@H]1C [Rifaximin] (20 µM)	0.00823	0.438	0.844	0.306	1.15 (inactive)	0.0445 (active)	0.144 (active)	0.996 (inactive)	0.651 (active)	1.53 (active)	1.04 (inactive)	0.149 (active)
CC(C)(C)NC(=O)[C@@H]1C[C@@H]2CCCC[C@@H]2CN1C[C@@H](O)[C@H](Cc1ccccc1)NC(=O)[C@H](CC(N)=O)NC(=O)c1ccc2ccccc2n1 [Saquinavir mesylate] (20 µM)	0.98	1.1	1.03	1.12	0.937 (inactive)	0.966 (inactive)	0.979 (inactive)	1.24 (inactive)	0.993 (inactive)	0.944 (inactive)	1.01 (inactive)	1.03 (inactive)
